# A selection: hits, their analogues and other compounds. The true share with any hit is near 6%.
# D1 antag: blocks dopamine activation of the human D1 receptor | actives 3.2% (n = 360,000) | P21728 | HEK293 TREx D1 cells, calcium flux, dopamine EC80; stronger effect = lower value | activity change, negative = inhibition, % at 10 µM; in the data active = activity change below about -30%; also: % is scaled to controls: 0 for no effect and ±100 for the full control effect
# Target sequence (P21728 whole entry, looked up): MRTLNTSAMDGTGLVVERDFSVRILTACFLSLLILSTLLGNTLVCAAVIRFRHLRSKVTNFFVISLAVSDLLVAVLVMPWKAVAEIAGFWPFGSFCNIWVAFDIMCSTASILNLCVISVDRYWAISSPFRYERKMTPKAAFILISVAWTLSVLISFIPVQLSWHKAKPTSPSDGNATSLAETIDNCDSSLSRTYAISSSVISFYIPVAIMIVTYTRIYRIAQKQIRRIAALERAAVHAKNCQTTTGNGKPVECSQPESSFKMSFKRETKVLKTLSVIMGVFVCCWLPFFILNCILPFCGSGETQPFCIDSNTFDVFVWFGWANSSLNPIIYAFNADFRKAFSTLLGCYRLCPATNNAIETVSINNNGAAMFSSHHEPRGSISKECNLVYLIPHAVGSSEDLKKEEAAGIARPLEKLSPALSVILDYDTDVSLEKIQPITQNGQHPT
#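 Tetracycline-induced HEK293 T-REx cells with force-coupled D1 receptor were loaded with a no-wash calcium dye. Compound was added after a 10 s baseline and read kinetically for 180 s; EC80 dopamine was then added and calcium flux followed another 180 s.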
# D1 PAM: human D1 dopamine receptor positive modulation | HEK293 TREx D1 cells, calcium flux, dopamine EC20 potentiation | potentiation, % at 10 µM | actives 0.036% (n = 360,000); in the data active = potentiation above about 30%; also: 0% is about no effect
# D1 ag: activates the human D1 dopamine receptor. P21728. HEK293 T-REx D1 cells, calcium flux, agonist mode. activation, % at 2 µM. actives 1% (n = 360,000). AID 504660; in the data active = activation above about 30%; also: 0% is about no effect
#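 Agonism was scored from calcium flux recorded over 180 s (1 read/s) after pintool compound addition, following a 10-cycle baseline. Cells were inducible force-coupled HEK293 TREx D1, plated overnight at 30 C and loaded with no-wash calcium dye.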
# DRD3 agonist: agonists of human D3 dopamine receptor | P35462 | max activation, % | D3R DiscoveRx beta-arrestin cells, luminescence, 90 min | actives 0.58% (n = 410,000); in the data active = max activation above about 30%; also: 0% is about no effect
#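 Agonist mode: compounds and dopamine controls were applied to plated cells for 90 min at 37 degrees C after an overnight attachment at 1500 cells/well. Luminescent read-out followed 30 - 60 minutes at room temperature with DiscoveRx detection reagent.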
# DRD3 antagonist: antagonists of human D3 dopamine receptor; D3R cells, DiscoveRx beta-arrestin luminescence, antagonist mode; stronger effect = lower value; max response, negative = inhibition, %; actives 2.5% (n = 360,000); AID 652054; in the data active = max response below about -50%; inconclusive = no clear call, values can overlap the other calls; also: % is scaled to controls: 0 for no effect and ±100 for the full control effect
#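 Cells plated overnight at 1500 cells/well, then exposed to library compounds with dopamine controls for 90 minutes at 37 degrees C. DiscoveRx reagent added for 30–60 minutes at room temperature; luminescence read, quantitative HTS format.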
# * hit, by the source's call; u = inconclusive; x = no result shown.
SMILES,D1 antag,D1 PAM,D1 ag,DRD3 agonist,DRD3 antagonist
O=C(CCN1CCN(Cc2ccccc2)CC1)Nc1cccc(Cl)c1,-1,2,6,0,-59*
COc1cc([N+](=O)[O-])ccc1NC(=O)NCc1cccnc1,-3,-2,0,-10,0
CCOC(=O)N1CCN(c2cc(NCCC(=O)O)c3c4c(onc24)-c2ccccc2C3=O)CC1,13,3,2,-7,-77*
Cc1ccc(C(OC(=O)c2ccco2)C(=O)NC(C)(C)C)cc1 (stereo not drawn),-44*,-11,-3,1,-13
CCc1nn(CC(=O)N2CCN(c3ccc(OC)cc3)CC2)c(=O)c2cc3occc3n12,2,-2,0,34*,8
CCN1CCN(c2cc(C)c3cc(NC(=O)c4cncc(Br)c4)ccc3n2)CC1,13,3,0,-11,-69*
O=C(NCc1cccc(Cl)c1)c1cccc(C(F)(F)F)c1,-33*,-9,2,1,-15
O=C(CSc1nccn1Cc1ccc(F)cc1)NCc1ccc(F)cc1,8,0,0,-10,x
Cc1cccc(CNC(=O)CN2CC(C)Sc3ccccc32)c1 (stereo not drawn),-12,2,0,5,x
COc1ccc(CNS(=O)(=O)c2cccc(S(=O)(=O)N3CCOCC3)c2)cc1,1,1,3,11,-93*
O=C(COc1ccc(F)cc1)NNC(=O)c1cc2ccccc2oc1=O,-30*,-9,1,2,28
COc1ccc(-c2onc(C)c2C)cc1S(=O)(=O)Nc1cc(Cl)ccc1C,-14,-6,2,-20,x
Cc1ccc(-c2cc(NC(=O)COc3c(C)cc(C)cc3C)on2)cc1,-21,-2,3,-1,x
O=C(NCC(c1ccco1)N1CCCCC1)c1ccc(S(=O)(=O)Nc2ccccc2)cc1 (stereo not drawn),7,0,11,-5,5
COc1ccc(/C=C2/SC(=S)N(NS(=O)(=O)c3ccccc3)C2=O)cc1,3,4,-4,16,-8
NC(N)=NCCC[C@H](NC(=O)CNC(=O)c1ccccc1)C(=O)Nc1cc(C(F)(F)F)ccc1Cl,-13,7,0,x,x
COc1cc(NC(=O)CCN2CCN(Cc3ccccc3)CC2)cc(OC)c1,10,1,6,-2,-54*
CCc1ccc(NC(=O)Cn2ncc3c(C)n(Cc4cccc(Cl)c4)c(C)c3c2=O)cc1,4,-3,1,1,x
CN(CCCNC(=O)CCCOc1cc(=O)n(C)c2ccccc12)Cc1ccccc1,-3,0,0,0,-10
O=C(C1CC1)N1CCc2cc(S(=O)(=O)N(CCO)Cc3ccccc3)ccc21,-40*,-5,11,-7,7
O=C1c2ccccc2S(=O)(=O)N1CC(O)COc1ccc(Cl)cc1 (stereo not drawn),-3,-2,4,-6,-2
Cc1[nH]c2ccccc2c(=O)c1CN(C)Cc1ccccc1,-7,-2,-1,-3,-63*
CCn1c(CN2CCC(C)CC2)nc2cc(S(=O)(=O)N3CCCCC3)ccc21,x,x,x,-3,-83*
O=C(Nc1ccc([N+](=O)[O-])cc1)Nc1ccc([N+](=O)[O-])cc1,x,x,x,-11,x
C/C(=N\NC(=O)COc1ccccc1-c1ccccc1)c1cccnc1,9,3,1,6,1
SMILES,D1 antag,D1 PAM,D1 ag,DRD3 agonist,DRD3 antagonist
COc1ccc(/C=C/C(=O)NC(=S)NNC(=O)Cc2cccs2)cc1,2,-2,2,1,-6
CCCNc1nc(Nc2ccc(C)cc2)nc(N2CCCC2)n1,-35*,-23,5,-5,u
Cc1ccc(NC(=O)CCSc2nc(-c3ccc4c(c3)OCO4)cc(C(F)(F)F)n2)c(C)c1,4,-5,3,56*,x
CC(C1CC2CCC1C2)n1c(COc2ccccc2F)nnc1SCC(N)=O (stereo not drawn),7,27,89*,-3,0
Cn1c(=O)c2c(-c3ccccc3Cl)n(-c3cc(Cl)ccc3O)cc2n(C)c1=O,5,0,43*,-7,x
COc1ccccc1C(=O)COC(=O)CCN=C1NS(=O)(=O)c2ccccc21,-6,-9,1,1,8
Cc1ccc(C)c(NC(=O)CSc2c(C)cnc3c2c(=O)n(C)c(=O)n3C)c1,x,-1,-2,6,x
O=[N+]([O-])c1ccccc1S(=O)(=O)N1CCN(S(=O)(=O)c2ccc3c(c2)OCCO3)CC1,-31*,-3,1,x,x
CCN(CC)CCNC(=O)Cc1nn(CC)c(=O)c2ccccc12,19,-6,4,-15,-15
O=C(O)CNC(=O)/C(=C/c1ccco1)NC(=O)/C=C/c1ccccc1,-36*,-8,270*,2,10
COc1ccc(Nc2nc(N)nc(CSc3nc(C)cc(C)n3)n2)cc1,-9,-2,-1,-11,-61*
C/C=C/c1ccc(OCCCCN(C)Cc2ccccc2)c(OC)c1,-5,-9,3,-19,-12
CNC(=O)NC(=O)C(NC1CCCc2ccccc21)c1ccccc1 (stereo not drawn),-33*,11,-1,0,3
Cc1cc(S(=O)(=O)C(CNC(=O)COc2ccc(Cl)cc2)c2cccs2)ccc1F (stereo not drawn),-2,1,17,9,x
N#CC1=C2SCN(Cc3ccco3)CN2C(=O)CC1c1c(F)cccc1Cl (stereo not drawn),11,-2,0,-3,3
Cc1ccc(S(C)=O)cc1-n1c(=O)n(Cc2ccccc2)c(=O)c2[nH]cnc21 (stereo not drawn),-3,0,3,-31,-104*
COc1ccc(C(=O)Nc2cc3cc(Cl)ccc3oc2=O)cc1OC,7,-2,-1,-4,x
COc1c(C(=O)Nc2ccc(Cc3ccncc3)cc2)ccc2ccccc12,-17,-11,9,34*,11
COC(=O)c1c(NC(=O)COc2ccc(C)cc2Br)sc2c1CCCC2,15,1,3,-14,x
COc1ccc(CCNC(=O)c2c(C)noc2C)cc1,-43*,-3,3,0,-100*
CCCc1nnc(NC(=O)c2cc(=O)c3cc(C)c(C)cc3o2)s1,-20,-4,4,2,x
CC(=O)Nc1ccc(Nc2ncnc3c2c(-c2ccccc2)cn3-c2ccc(C)c(Cl)c2)cc1,0,1,-2,6,x
CCOc1ccccc1OCCCOc1ccc(C)cc1Cl,-86*,-6,3,5,28
CN(C)CCNc1nc2sc3c(c2c(=O)n1-c1ccccc1)CCCCC3,18,0,4,-22,-29
COc1ccc(C(=O)CCN2CCN(c3ccccc3OC)CC2)cc1,-46*,-12,5,-21,-83*
COc1ccc(CCNC(=O)CC(=O)NCCc2ccc(OC)cc2)cc1,-1,-11,4,9,21
COc1ccccc1N1CCN(C(=O)Cn2c(=O)nc(-c3ccccc3)c3ccccc32)CC1,10,0,2,19,x

# Bioassay records: PubChem BioAssay, National Center for Advancing Translational Sciences (NCATS)
